The values below come from PubChem BioAssay (Tox21).

The structures appear in SMILES notation. A number with no mark means an inactive call. Records with an inconclusive call do not appear. Active and inactive are the calls of the source. Unless noted, the call rests on the fitted dose curve; in most records, active means well fitted curve in the direction sought with a large enough effect in the repeat runs; inconclusive means weak or mixed curves; inactive means no such curve, though single readings can be large; an effect the other way counts as inactive or inconclusive.

Experiment [1] is described as follows: qHTS assay to identify small molecule agonists of the hypoxia (HIF-1) signaling pathway - cell viability counter screen (AID 1224844; calls by dose curve; further: nearly all actives have a fitted effect of over 50% in size; further: potency means the concentration at half of the fitted maximal effect). The gist of the method:
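Viability counter screen: HRE-bla ME-180 cells plated 5 hrs before compound addition, treated 17 hrs at 37C and 5% CO2, then CellTiter-Glo added after the FRET reporter read; luminescence after 30 min.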

The nature of experiment [2]: qHTS assay to identify small molecule agonists of H2AX (AID 1224845; active means well fitted activation curve with a large enough effect in the signal ratio in the repeat runs, not every such curve was filed as active; the % refers to the signal ratio). The gist of the method:
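Phospho-H2AX Ser139 measured by HTRF (ex 320 nm; em 665 and 620 nm) after 24 hr antibody incubation. Compounds, 15 concentrations, 0.76% DMSO, were applied to CHO-K1 cells for 3hr at 37C before lysis.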
(Quantitative high-throughput screening tests each substance at several concentrations.)

Experiment [3] can be described thus: qHTS assay to identify small molecule agonists of H2AX - cell viability counter screen (AID 1224847; calls by dose curve;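 further: wild-type CHO-K1 cells; top concentration of the series differs between compounds; nearly all actives have a fitted effect of over 30% in size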). The gist of the method:
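CHO-K1 cells plated overnight at 37C, then exposed 3 h at 37C to compounds at 15 concentrations (0.76% DMSO final). Viability by CellTiter-Glo luminescence after 30 min at room temperature.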

Experiment [4] is described as follows: qHTS assay to identify small molecule antagonists of the estrogen related receptor (ERR) signaling pathway from Tox21 library (AID 1224848). Further: nearly all actives have a fitted effect of over 50% in size. The gist of the method:
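Luciferase luminescence (ONE-Glo, 30 min room temperature) was the read-out. Cells of the NTP-supplied ERR line, 2,000 per well, were given 6 h at 37 C before compound addition in DMSO and 18 h exposure at 37 C.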

Experiment [5] can be described thus: qHTS assay to identify small molecule agonists of the estrogen related receptor (ERR) signaling pathway from Tox21 library (AID 1224849; calls by dose curve; further: nearly all actives have a fitted effect of over 15% in size). The settings on record: ERR reporter cell line, ONE-Glo luciferase, 18 h. The gist of the method: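 Quantitative HTS in agonist format: NTP ERR cell line, compounds transferred in DMSO after 6 h plating, 18 h incubation at 37 C, ONE-Glo luminescence endpoint.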

The nature of experiment [6]: qHTS RealTime-Glo MT Cell Viability Assay in HepG2 cells - 24 hour (AID 1224867). Further: nearly all actives have a fitted effect of over 50% in size. The gist of the method:
(§1)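 HepG2 suspension premixed with RealTime-Glo reagents is plated at 600 cells per well and left 5 h at 37 C/5% CO2. Compounds in DMSO then go in, and bioluminescence reflecting viable cell number is recorded over 40 h.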

A short description of experiment [7]: qHTS RealTime-Glo MT Cell Viability Assay in HEK293 cells - 32 hour (AID 1224868). Further: top concentration of the series differs between compounds; nearly all actives have a fitted effect of over 50% in size. The gist of the method:
(§2)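 Reads taken at 0, 8, 16, 24, 32 and 40 h from the same wells. HEK293 cells (600/well) carried RealTime-Glo reagents from seeding, with compound added after a 5 h settle at 37 C.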

A short description of experiment [8]: A CellTox Green Cytotoxicity Assay to monitor cytotoxicity in HEK293 cells - 0 hour (AID 1224869). Further: nearly all actives have a fitted effect of over 50% in size. The essentials: (§3)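 Dead-cell fluorescence measured kinetically: asymmetric cyanine dye, HEK293, 600 cells/well, 5 h settle, 23 nL cpd/DMSO, 37 C, reads 0–40 h every 8 h.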
Experiment [9] can be described thus: qHTS RealTime-Glo MT Cell Viability Assay in HepG2 cells - 40 hour (AID 1224870). Further: nearly all actives have a fitted effect of over 50% in size. The essentials:
(§4)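 Real-time viability: cells seeded at 600 per well together with NanoLuc and cell-permeant prosubstrate, compounds added after 5 h incubation. Luminescence tracked at 0, 8, 16, 24, 32 and 40 h of exposure.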

Experiment [10] in a line: A CellTox Green Cytotoxicity Assay to monitor cytotoxicity in HEK293 cells - 40 hour (AID 1224871). Further: nearly all actives have a fitted effect of over 45% in size. The gist of the method:
as §3

A short description of experiment [11]: qHTS RealTime-Glo MT Cell Viability Assay in HEK293 cells - 16 hour (AID 1224872). The essentials:
as §2

Experiment [12] is described as follows: qHTS RealTime-Glo MT Cell Viability Assay in HepG2 cells - 8 hour (AID 1224873). Further: nearly all actives have a fitted effect of over 55% in size. The essentials: as §4
Experiment [13] can be described thus: qHTS RealTime-Glo MT Cell Viability Assay in HEK293 cells - 40 hour (AID 1224874). Further: nearly all actives have a fitted effect of over 50% in size. The settings on record: RealTime-Glo luminescence; max response: active compounds read low. The essentials:
(§5)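 600 HEK293 cells per well, dispensed already mixed with RealTime-Glo MT reagents. Compound dosing came 5 h later. The same wells were read for luminescence at 0, 8, 16, 24, 32 and 40 h of exposure at 37 C.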

Experiment [14] can be described thus: A CellTox Green Cytotoxicity Assay to monitor cytotoxicity in HEK293 cells - 24 hour (AID 1224875). Further: nearly all actives have a fitted effect of over 45% in size. The gist of the method: as §3
The nature of experiment [15]: A CellTox Green Cytotoxicity Assay to monitor cytotoxicity in HepG2 cells - 16 hour (AID 1224876). Further: nearly all actives have a fitted effect of over 45% in size. The essentials:
(§6)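 First, HepG2 cells (600/well) mixed with reagent were plated; second, after 5 h at 37 C they received compounds via pintool; third, fluorescence was measured at 0 h through 40 h at 8 h intervals.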

The nature of experiment [16]: qHTS RealTime-Glo MT Cell Viability Assay in HepG2 cells - 32 hour (AID 1224877). Further: nearly all actives have a fitted effect of over 55% in size. The gist of the method:
as §1

Experiment [17] is described as follows: A CellTox Green Cytotoxicity Assay to monitor cytotoxicity in HepG2 cells - 24 hour (AID 1224878). Further: nearly all actives have a fitted effect of over 45% in size. The essentials:
as §6

A short description of experiment [18]: A CellTox Green Cytotoxicity Assay to monitor cytotoxicity in HepG2 cells - 40 hour (AID 1224879). Further: nearly all actives have a fitted effect of over 40% in size. The gist of the method: as §6
Experiment [19] can be described thus: qHTS RealTime-Glo MT Cell Viability Assay in HEK293 cells - 0 hour (AID 1224880). The gist of the method: as §5
Experiment [20] can be described thus: qHTS assay to identify small molecule agonists of the hypoxia (HIF-1) signaling pathway (AID 1224846; active means well fitted activation curve with a large enough effect in the signal ratio in the repeat runs, not every such curve was filed as active; the % refers to the signal ratio). The gist of the method: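 Agonist mode reporter screen. ME-180 cells stably expressing bla under HRE control received test compounds in DMSO for 17 hrs (37C, 5% CO2), and beta-lactamase activity was then detected with the CCF4-AM FRET substrate.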
On the % scale 0 is the no-effect control and ±100 the full control effect.

Consider `CC[N+]1(C)CCCC(OC(=O)C(O)(c2ccccc2)c2ccccc2)C1` (stereo not given), for which the Potency result in experiment [1], in experiment [2], in experiment [3], in [4], in [6] and in experiment [7] was “inactive” in each case. Moreover, the Potency result in experiment [8], in [9], in experiment [10], in experiment [11], in [12] and in [14] was “inactive” throughout. For the same compound, the Potency entry in [15], in [16], in [17] and in experiment [18] was “inactive” in each case. Moreover, the activity change, positive = activation in experiment [5] (at 42.5 µM (top of the series)) was 6.13%. Besides, the max response in experiment [13] is 1.3%. For the same compound, the compound was called inactive in [19].
`CC(C)(C)N(NC(=O)c1ccc(Cl)cc1)C(=O)c1ccccc1`: the Potency result in [1], in [3], in experiment [6], in experiment [8], in experiment [9] and in experiment [10] was “inactive” each time. Also, the Potency result in [12], in experiment [15], in experiment [16], in experiment [17] and in experiment [18] was “inactive” each time. For the same compound, the outcome in [20] and in experiment [19] was inactive. Also, the activity change, positive = activation in experiment [5] (at 92.4 µM (top of the series)) is -30.6%.
Take `NNCCO`: the Potency result in experiment [1], in experiment [3], in [4], in experiment [6], in experiment [7] and in [8] was “inactive” throughout. In addition, the Potency entry in [9], in experiment [10], in experiment [11], in [12], in experiment [14] and in [15] was “inactive” in each case. Further, the Potency entry in experiment [16], in experiment [17] and in [18] was “inactive” in each case. In addition, the outcome in [20] and in [19] was inactive. The max response in [13] was -1.69%.
As for `C1CCNCC1`, the Potency result in [1], in experiment [3], in [6], in experiment [7], in experiment [8] and in [9] was “inactive” in each case. Further, the Potency result in [10], in [11], in experiment [12], in experiment [14], in experiment [15] and in [16] was “inactive” in each case. The Potency result in [17] and in [18] was “inactive” throughout. Further, the compound was classed as inactive in experiment [20] and in experiment [19]. The max response in [13] is 0.2%.
In the case of `CON(C)C(=O)Nc1ccc(Cl)cc1`, the Potency entry in [1], in [2], in experiment [6], in experiment [7], in experiment [8] and in experiment [9] was “inactive” each time. Further, the Potency result in experiment [11], in experiment [12], in experiment [14], in experiment [15], in [16] and in experiment [17] was “inactive” throughout. Besides, the Potency result in [18] is “inactive”. Besides, the compound was classed as inactive in experiment [20] and in [19]. Moreover, the max response in experiment [13] was -13.1%.
For the compound `COC1CC(=C(c2cccs2)c2cccs2)C[N+](C)(C)C1` (stereo not given), the Potency result in [1], in experiment [3], in [6], in [7], in [8] and in experiment [9] was “inactive” throughout. For the same compound, the Potency result in experiment [10], in [11], in [12], in experiment [14], in [15] and in experiment [16] was “inactive” each time. Also, the Potency entry in experiment [17] and in [18] was “inactive” throughout. The result in [20] and in experiment [19] was inactive. In experiment [13], the max response was -21.7%.
Take `COc1ccc(C(=O)c2c(C)n(CCN3CCOCC3)c3ccccc23)cc1`: the Potency entry in experiment [1], in [3], in experiment [6], in experiment [8], in experiment [9] and in experiment [10] was “inactive” in each case. Also, the Potency result in experiment [11], in [12] and in experiment [16] was “inactive” throughout. For the same compound, the outcome in [20] and in [19] was inactive. The activity change, positive = activation in experiment [5] (at 42.5 µM (top of the series)) is -28.1%.
`O=C(O)C(F)(F)C(F)(F)C(F)(F)C(F)(F)C(F)(F)C(F)(F)C(F)(F)C(F)(F)F`: the Potency in experiment [1] was 8.71 µM (active). For the same compound, the Potency entry in experiment [2], in [7], in [8], in experiment [9], in experiment [10] and in experiment [11] was “inactive” each time. For the same compound, the Potency entry in experiment [14], in [15], in experiment [17] and in experiment [18] was “inactive” throughout. Further, the compound was called inactive in experiment [20] and in experiment [19].
In the case of `Cc1nnc(-c2ccccc2)c(=O)n1N`, the Potency result in experiment [1], in [2], in experiment [7], in experiment [8], in [9] and in [10] was “inactive” throughout. Also, the Potency entry in experiment [11], in [12], in experiment [15], in experiment [16], in experiment [17] and in experiment [18] was “inactive” in each case. Also, the result in [20] and in [19] was inactive. Moreover, the max response in experiment [13] was -13.2%.
For the compound `O=C(NCNC(=O)NC1C(=O)NC(=O)N1CO)NC1C(=O)NC(=O)N1CO` (stereo not given), the Potency entry in experiment [1], in [2], in experiment [3], in experiment [4], in experiment [6] and in [7] was “inactive” in each case. For the same compound, the Potency entry in experiment [8], in experiment [9], in experiment [10], in experiment [11], in experiment [12] and in [14] was “inactive” throughout. The Potency result in experiment [15], in [16], in experiment [17] and in experiment [18] was “inactive” each time. Also, in experiment [5] (at 92.4 µM (top of the series)), the activity change, positive = activation is 3.53%. Further, the max response in [13] was 4.4%. Moreover, the compound was classed as inactive in experiment [19].
On to `O=C1CC[C@@]2(O)[C@H]3Cc4ccc(O)c5c4[C@@]2(CCN3CC2CC2)[C@H]1O5`, for which the Potency entry in [1], in experiment [2], in experiment [3], in experiment [6], in experiment [7] and in experiment [8] was “inactive” in each case. Further, the Potency result in [9], in [11], in experiment [12], in experiment [14], in experiment [15] and in [16] was “inactive” each time. In addition, the Potency result in experiment [17] and in [18] was “inactive” throughout. In addition, in experiment [13], the max response is 3.94%. In experiment [19], the call was inactive.
With `COc1ccc(C(O)(c2cncnc2)C2CC2)cc1` (stereo not given), the Potency entry in experiment [1], in experiment [3], in experiment [4], in experiment [6], in experiment [7] and in [8] was “inactive” each time. Moreover, the Potency result in experiment [9], in experiment [11], in experiment [12], in [14], in experiment [15] and in [16] was “inactive” throughout. Moreover, the Potency entry in experiment [17] is “inactive”. Also, the result in experiment [20] and in [19] was inactive. In experiment [5] (at 92.4 µM (top of the series)), the activity change, positive = activation was 1.33%. The max response in experiment [13] is 0.605%.
With `CCCCC(CC)COC(=O)c1c(Br)c(Br)c(Br)c(Br)c1C(=O)OCC(CC)CCCC` (stereo not given), the Potency entry in experiment [1], in experiment [3], in experiment [6], in experiment [7], in [8] and in experiment [9] was “inactive” throughout. Moreover, the Potency result in experiment [10], in experiment [11], in experiment [12], in experiment [14], in experiment [15] and in experiment [16] was “inactive” throughout. Moreover, the Potency result in experiment [17] and in [18] was “inactive” throughout. The outcome in [20] and in [19] was inactive. For the same compound, the max response in experiment [13] is -1.1%.
